# SENP8 block-1 – inhibitors of human SENP8 protease. purified SENP8, Z-RLRGG-aminoluciferin cleavage, luminescence. inhibition, % at 10 µM. actives 1.2% (n = 330,000). AID 2540; in the data active = inhibition above about 50%
# SENP6 block – blocks the human protease SENP6; Q9GZR1; Recombinant SENP6 catalytic domain, aminoluciferin luminescence; inhibition, % at 10 µM; actives 1.8% (n = 330,000); AID 2599;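 active = inhibition above about 50% at the single tested dose, limit read from the data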
# SENP8 block-2 – blocks human SENP8 cleavage of Nedd8 substrate; inhibition, % at 20 µM; AID 602440; recombinant SENP8, Nedd8 substrate fluorescence; Q96LD8; actives 0.64% (n = 360,000); in the data active = inhibition mostly above about 40%, no sharp cut-off; inactive = mostly below about 27%
# C8 TRAIL sens – sensitizes caspase-8 expressing cells to TRAIL; inhibition (viability loss, TRAIL sensitization), % at 10 µM; NB7+C8 cells + TRAIL, ATPlite viability luminescence; AID 624354; actives 1% (n = 360,000);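 active = compounds causing at least 50% loss of cell viability in the single-dose screen, relative to plate controls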
# SENP7 block – inhibitors of human SENP7 protease | actives 1.5% (n = 330,000) | recombinant SENP7, Z-RLRGG-aminoluciferin luminescence, 40 min | inhibition, % at 5 µM;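 active = inhibition above about 50% at the single test dose, limit read from the data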
# Target sequence (Q9BQF6 706-1050 limits assumed): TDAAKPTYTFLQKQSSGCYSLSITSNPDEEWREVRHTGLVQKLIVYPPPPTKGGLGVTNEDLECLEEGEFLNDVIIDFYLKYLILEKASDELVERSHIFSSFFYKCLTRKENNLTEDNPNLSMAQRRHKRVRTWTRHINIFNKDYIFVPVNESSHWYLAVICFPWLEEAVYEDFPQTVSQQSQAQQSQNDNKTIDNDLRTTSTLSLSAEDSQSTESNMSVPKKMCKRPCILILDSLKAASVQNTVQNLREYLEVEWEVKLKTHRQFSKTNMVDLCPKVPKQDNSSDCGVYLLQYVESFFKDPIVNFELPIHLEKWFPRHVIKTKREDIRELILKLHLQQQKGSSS
# PPC-1+TRAIL kill – kills PPC-1 cancer cells in the presence of TRAIL. PPC-1 cells + TRAIL, ATPLite viability luminescence. cell killing (% activity), % at 4 µM or 5 µM. actives 0.41% (n = 220,000);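 active = cell killing above 50% in the first pass at 4 µM, then a duplicate retest at 5 µM averaging 50% or more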
# SENP8 confirm – human SENP8 inhibition, confirmed; shares compounds with SENP7 block; Recombinant SENP8, Z-RLRGG-aminoluciferin luminescence, 60 min; inhibition, % at 12.5 µM; actives 40% (n = 6,200);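 active = mean inhibition across replicates above about 50%, limit read from the data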
# SENP6 conf – human SENP6 inhibition, confirmed; shares compounds with SENP7 block; recombinant SENP6, Z-RLRGG-aminoluciferin luminescence; inhibition, % at 12.5 µM; actives 58% (n = 6,200)
# SENP7 conf – human SENP7 inhibition, confirmed; shares compounds with SENP7 block; actives 69% (n = 6,200); recombinant SENP7, Z-RLRGG-aminoluciferin luminescence, 40 min; inhibition, % at 12.5 µM
# Casp3 SENP sel – inhibits human caspase-3 in SENP selectivity test; inhibition, % at 12.5 µM; shares compounds with SENP7 block; AID 488918; purified caspase-3, Z-DEVD-aminoluciferin luminescence, 60 min; actives 60% (n = 6,200);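 active = mean inhibition above about 50%, limit read from the data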
# Target sequence (P42574 28-227 limits assumed): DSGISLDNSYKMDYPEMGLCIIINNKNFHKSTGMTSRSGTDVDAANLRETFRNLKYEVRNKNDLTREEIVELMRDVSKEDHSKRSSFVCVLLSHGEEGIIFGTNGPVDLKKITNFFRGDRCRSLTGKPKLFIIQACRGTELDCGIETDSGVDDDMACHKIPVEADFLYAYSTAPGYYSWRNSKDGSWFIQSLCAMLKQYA
# Luc interf – luminescence interference (SENP counter-screen); shares compounds with SENP7 block; Pre-incubated SENP8/Z-RLRGG-aminoluciferin, luciferase luminescence interference; inhibition, % at 12.5 µM; actives 39% (n = 6,200); AID 488919;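 active = mean inhibition above about 50% when retested at one dose, limit read from the data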
# Numbers stand for hits; – = inactive; · = no result shown. Hits are enriched below; roughly 3% of the tested compounds scored in any of these assays.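 Rule for the calls, unless noted: active = mean inhibition above about 50% in the one-dose retest (limit read from the data); inactive = the rest.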
SMILES,SENP8 block-1,SENP6 block,SENP8 block-2,C8 TRAIL sens,SENP7 block,PPC-1+TRAIL kill,SENP8 confirm,SENP6 conf,SENP7 conf,Casp3 SENP sel,Luc interf
COC(=O)c1sccc1N/N=C/c1cccc(OC)c1O,92.2,93.9,–,–,98.7,–,–,78.1,86.6,69.9,–
N#Cc1ccc(S(=O)(=O)N2CCC(C(=O)N3CCN(Cc4ccc5c(c4)OCO5)CC3)CC2)cc1,–,–,–,–,–,·,·,·,·,·,·
O=C(/C=C/Nc1ccc(Oc2ccccc2Cl)cc1)c1ccco1,–,–,–,–,–,–,·,·,·,·,·
Cc1cc(-n2c(C)cc(C(=O)CSc3nncn3C(C)C)c2C)no1,–,–,–,–,–,·,·,·,·,·,·
Cc1ccsc1C(=O)OCc1csc(-c2ccccc2)n1,96,96,–,–,99,–,96,92,–,94,88
O=C(Nc1ccc(N2CCCC2)c(Cl)c1)c1ccc([N+](=O)[O-])cc1,–,–,–,–,–,–,·,·,·,·,·
CCCCSCCCNC(=O)c1cn(C)c2ccc(S(=O)(=O)N3CCCC3)cc2c1=O,–,–,–,–,–,·,·,·,·,·,·
Cc1ccc(Nc2nc3nonc3[nH]c2=O)cc1,59.7,–,–,–,59.9,–,75.1,66.3,84.5,74.1,70.9
CCOc1ccc(C(=O)Nc2ccc3c(c2)OCCO3)cc1,71,84,–,55,86,·,–,77,95,87,69
CCCCS(=O)(=O)N1CCN(S(=O)(=O)c2cccs2)CC1,–,–,–,–,–,·,·,·,·,·,·
CCn1cc(C2=NC(C(C)C)CO2)c2ccccc21 (stereo not given),–,–,–,–,–,–,·,·,·,·,·
COCC(=O)Nc1nc2ccc(C)cc2s1,–,68.5,–,–,57.8,–,66.6,62.1,88.2,82.2,63.7
O=C(Nc1ccc(Cl)cc1Cl)c1ccc(Br)o1,55,69,–,–,–,·,–,–,–,–,–
CCOC(=O)c1sc2nc(N3CCOCC3)c3c(c2c1N)CC(C(C)C)OC3 (stereo not given),–,–,–,–,–,–,·,·,·,·,·
CCOc1ccc(-c2nc(-c3ccccc3C)no2)cc1,95,93,·,·,99,–,70,56,–,78,–
CCOc1ccc(S(=O)(=O)N2CCC(C(=O)NCc3ccccc3CN3CCCC3)CC2)cc1,–,–,–,–,–,·,·,·,·,·,·
CC(C)c1cccc(OCCN2CCCC2)c1,–,–,–,–,–,·,·,·,·,·,·
Cc1ccc([C@H]2N[C@]3(CCCN(CC4CCCCC4)C3=O)[C@H]3C(=O)N(C)C(=O)[C@@H]23)cc1,·,·,–,–,·,·,·,·,·,·,·
C/C(=N/OC(=O)c1ccccc1Br)c1ccc(C)cc1,–,61,–,–,–,·,–,–,72,–,–
CCOc1ccc(NC(=O)Nc2cccnc2)cc1,–,60,–,58,58,–,–,–,75,74,–
N#CC1=C2C=Cc3ccccc3N2CCCC1=O,–,52,–,–,–,–,–,–,76,68,–
O=C(NCc1ccccc1)c1ccc(NC(=O)C2CCC2)cc1,·,·,–,–,·,·,·,·,·,·,·
COC(=O)c1ccccc1-c1ccc(/C=C2\C(=O)N(c3ccccc3)N=C2c2ccccc2)o1,–,53,–,–,–,–,–,–,–,–,–
N#C/C(=C\c1ccc(N2CCOCC2)c([N+](=O)[O-])c1)c1nc2ccccc2[nH]1,–,–,–,–,–,–,·,·,·,·,·
CCOC(=O)c1ccc(-c2ccc3c(c2)CCC3)nc1C,53,60,–,–,70,·,57,57,80,–,–
SMILES,SENP8 block-1,SENP6 block,SENP8 block-2,C8 TRAIL sens,SENP7 block,PPC-1+TRAIL kill,SENP8 confirm,SENP6 conf,SENP7 conf,Casp3 SENP sel,Luc interf
O=C(Nc1ccc(F)c(Cl)c1)c1ccc2c(c1)OCO2,81,88,–,–,76,·,–,90,100,84,–
Cc1sc(NC(=O)c2ccccc2)c(C#N)c1-c1ccccc1,–,62,–,–,–,–,–,–,–,–,–
CC(=O)Oc1ccccc1-c1nc(/C=C/c2ccccc2)no1,–,61,–,–,70,·,–,–,–,–,–
N#Cc1c(NC(=O)c2ccccc2)sc2c1CCC2,–,63.0,–,–,–,–,–,–,–,–,–
COc1ccc(-c2nc3ccc(C)cn3c2CC2CCCCC2)cc1OC,·,·,–,–,·,·,·,·,·,·,·
O=C(Cc1ccccc1C(=O)O)Nc1cccc2ccccc12,–,–,–,–,–,·,·,·,·,·,·
O=c1[nH]c(Nc2ccccc2)cc2ccccc12,96,89,–,–,94,–,55,80,59,–,–
COc1ccc(NC(=O)/C(C#N)=C/c2ccc(Br)o2)cc1,–,–,–,–,66,–,–,–,–,–,–
CSc1ccccc1NC(=O)Nc1cccc(F)c1,69.3,85.7,–,–,83.0,–,87.4,86.2,97.6,79.3,67.5
CN(C)c1ccc(C(=O)/C=C/c2cccnc2)cc1,–,–,–,–,–,·,·,·,·,·,·
O=C(Nc1ccc2c(c1)OCCO2)c1cccc(C(=O)Nc2ccc3c(c2)OCCO3)c1,–,–,–,–,–,·,·,·,·,·,·
Cc1cccc(NC(=O)Nc2ccc(S(=O)(=O)Nc3onc(C)c3C)cc2)c1,83,77,–,–,–,·,88,85,94,87,52
O=c1ccc2cc(S(=O)(=O)NCc3ccccc3)ccc2[nH]1,–,–,–,–,–,·,·,·,·,·,·
C/C(=N\OC(=O)c1ccc(C)cc1)c1sc(C)nc1C,62,79,–,–,77,–,–,73,92,79,57
O=C(Nc1nnc(SCC(=O)N2CCCCC2)s1)c1ccccc1F,–,99,–,–,–,·,–,–,–,–,–
COc1cc(/C=C(/C#N)c2nc3ccccc3c(=O)[nH]2)ccc1O,84,94,–,–,87,–,–,–,–,62,–
CCCCSC(=O)Nc1ccccc1,52,80,–,–,71,–,–,73,90,65,55
Cc1cccc(NC(=O)c2ccc3c(c2)OCCO3)n1,59.1,78.4,–,–,82.8,·,–,74.7,91.8,89.2,76.3
